Test results from PubChem BioAssay (NCI).
About 83,000 compounds went through this panel and 20% of them were active in at least one assay; those are over-represented in the sample as a whole.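 Growth was measured after 48 h exposure to one concentration of compound in 96-well plates. Values under 10 count as active.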 Active and inactive are the calls of the source.

Columns and labels:
Experiment in all cases: NCI-60 one-dose screen, 48 h (100 = growth as untreated, 0 = no growth, -100 = all killed)
Conditions in all cases: 10 µM unless noted
HCT-15 colon = system: HCT-15 colon
HT29 colon = system: HT29 colon
SNB-75 CNS = system: SNB-75 CNS
SNB-19 CNS = system: SNB-19 CNS
U251 CNS = system: U251 CNS
PC-3 prostate = system: PC-3 prostate
SK-MEL-5 melanoma = system: SK-MEL-5 melanoma
UACC-62 melanoma = system: UACC-62 melanoma
LOX IMVI melanoma = system: LOX IMVI melanoma
SK-MEL-28 melanoma = system: SK-MEL-28 melanoma
EKVX NSCLC = system: EKVX NSCLC
SN12C renal = system: SN12C renal
UO-31 renal = system: UO-31 renal
TK-10 renal = system: TK-10 renal
ACHN renal = system: ACHN renal
CAKI-1 renal = system: CAKI-1 renal
A498 renal = system: A498 renal
CCRF-CEM leukemia = system: CCRF-CEM leukemia
MOLT-4 leukemia = system: MOLT-4 leukemia
SK-MEL-2 melanoma = system: SK-MEL-2 melanoma

Measured: growth

O=c1ccc2ccc(OCCN3CCCCC3)cc2o1
inactive: HCT-15 colon 108% | HT29 colon 98.9% | SNB-75 CNS 105% | SNB-19 CNS 104% | U251 CNS 103% | PC-3 prostate 23.5% | SK-MEL-5 melanoma 107% | UACC-62 melanoma 94.1% | LOX IMVI melanoma 101% | SK-MEL-28 melanoma 102% | EKVX NSCLC 101% | SN12C renal 95.9% | UO-31 renal 80.8% | TK-10 renal 104% | ACHN renal 104% | CAKI-1 renal 104% | A498 renal 85%
active: CCRF-CEM leukemia 0.515% | MOLT-4 leukemia 7.74%

Cn1cc(-c2nonc2-c2c[nH]c3ccccc23)c2cc(Br)ccc21
active: HT29 colon 8.18%
inactive: HCT-15 colon 18.5% | SNB-75 CNS 46.3% | SNB-19 CNS 49.7% | U251 CNS 29.8% | PC-3 prostate 41.7% | SK-MEL-5 melanoma 48% | UACC-62 melanoma 34.2% | LOX IMVI melanoma 19% | SK-MEL-28 melanoma 60.8% | EKVX NSCLC 33.6% | SN12C renal 55% | UO-31 renal 36.8% | TK-10 renal 53.3% | ACHN renal 40.3% | CAKI-1 renal 26.3% | A498 renal 40.3% | CCRF-CEM leukemia 31% | MOLT-4 leukemia 17.8%

CN1CCOCCN(C)Cc2ccc3ccc(cc3c2)CN(C)CCOCCN(C)Cc2ccc3ccc(cc3c2)C1
inactive: HCT-15 colon 73.2% | SNB-75 CNS 78.3% | SNB-19 CNS 86.5% | U251 CNS 80.7% | PC-3 prostate 55.5% | SK-MEL-5 melanoma 99.4% | UACC-62 melanoma 104% | LOX IMVI melanoma 93.8% | SK-MEL-28 melanoma 105% | EKVX NSCLC 106% | SN12C renal 92.6% | UO-31 renal 80.8% | TK-10 renal 97.4% | ACHN renal 98.5% | CAKI-1 renal 77.7% | A498 renal 79.1% | CCRF-CEM leukemia 56.3%
active: HT29 colon 7.33%

CN1CCN(c2ccc(NC3=CC(=O)c4ncncc4C3=O)cc2)CC1
active: HCT-15 colon -71.7% | HT29 colon -29% | SNB-75 CNS -94.7% | SNB-19 CNS -91.9% | U251 CNS -82.3% | PC-3 prostate -8.86% | SK-MEL-5 melanoma -94% | UACC-62 melanoma -89.8% | LOX IMVI melanoma -63.8% | SK-MEL-28 melanoma -75.3% | EKVX NSCLC -87.1% | SN12C renal -75.6% | UO-31 renal -98.3% | TK-10 renal -82.3% | ACHN renal -96.2% | CAKI-1 renal -96% | A498 renal -36.7% | CCRF-CEM leukemia 3.21% | MOLT-4 leukemia -28.4%

CNC(=O)c1cc(Oc2ccc3c(c2)sc2nc(-c4cc(C(F)(F)F)cc(C(F)(F)F)c4)cn23)ccn1
inactive: HCT-15 colon 70.9% | HT29 colon 38.7% | SNB-75 CNS 23.3% | SNB-19 CNS 62.8% | U251 CNS 38.6% | PC-3 prostate 45.4% | SK-MEL-5 melanoma 33% | UACC-62 melanoma 53.3% | LOX IMVI melanoma 50.1% | SK-MEL-28 melanoma 79.3% | SK-MEL-2 melanoma 56.8% | SN12C renal 60.2% | UO-31 renal 61.7% | TK-10 renal 36% | ACHN renal 50.3% | CAKI-1 renal 51.1% | A498 renal 42.5% | CCRF-CEM leukemia 64.1% | MOLT-4 leukemia 45.3%

c1csc(-c2cn3nc(-c4c[nH]c5ccccc45)sc3n2)c1
active: HT29 colon 6.1% | SNB-75 CNS -4.32%
inactive: HCT-15 colon 21.6% | SNB-19 CNS 28.7% | U251 CNS 23.7% | PC-3 prostate 26.5% | SK-MEL-5 melanoma 19.5% | UACC-62 melanoma 32.5% | LOX IMVI melanoma 28.8% | SK-MEL-28 melanoma 48.5% | SK-MEL-2 melanoma 37.2% | SN12C renal 34.2% | UO-31 renal 30.7% | TK-10 renal 50.5% | ACHN renal 42.2% | CAKI-1 renal 29.8% | CCRF-CEM leukemia 10.7% | MOLT-4 leukemia 27.2%

CNC(=O)NCC1OC(n2cnc3c(NC(=O)Nc4ccccc4)ncnc32)C2OC(=O)CC12 (stereo not given)
inactive: HCT-15 colon 92.2% | HT29 colon 110% | SNB-75 CNS 96.7% | SNB-19 CNS 103% | U251 CNS 96.2% | PC-3 prostate 99.8% | SK-MEL-5 melanoma 110% | UACC-62 melanoma 99.2% | LOX IMVI melanoma 62.7% | SK-MEL-28 melanoma 107% | EKVX NSCLC 102% | SN12C renal 113% | UO-31 renal 64.2% | TK-10 renal 99.3% | ACHN renal 94.9% | CAKI-1 renal 100% | A498 renal 93.7% | MOLT-4 leukemia 69.7%

COc1cc(O)c2c(=O)c3c(CC=C(C)C)cc(OC)c(O)c3oc2c1
active: SNB-75 CNS 5.63% | U251 CNS 9.71%
inactive: HCT-15 colon 29.6% | HT29 colon 71.4% | SNB-19 CNS 27.2% | SK-MEL-5 melanoma 52.9% | UACC-62 melanoma 17% | LOX IMVI melanoma 40.3% | SK-MEL-28 melanoma 63% | SK-MEL-2 melanoma 29.1% | EKVX NSCLC 53.7% | SN12C renal 40.2% | UO-31 renal 43.7% | TK-10 renal 66.6% | ACHN renal 50.3% | CAKI-1 renal 44% | A498 renal 31.1% | CCRF-CEM leukemia 16.5% | MOLT-4 leukemia 25.6%

c1ccc2cc(Cn3cc(CSc4nc5ccccc5s4)nn3)ccc2c1
inactive: HCT-15 colon 107% | HT29 colon 95.7% | SNB-75 CNS 101% | SNB-19 CNS 93.3% | U251 CNS 95.6% | SK-MEL-5 melanoma 107% | UACC-62 melanoma 84.8% | LOX IMVI melanoma 98.8% | SK-MEL-28 melanoma 102% | SK-MEL-2 melanoma 90.6% | EKVX NSCLC 101% | SN12C renal 94.5% | UO-31 renal 77.6% | TK-10 renal 102% | ACHN renal 99.3% | CAKI-1 renal 83.3% | CCRF-CEM leukemia 97.2% | MOLT-4 leukemia 96.4%

COc1cc(/C=C/C(=O)N2CCN(C(=O)c3cc(OC)c(OC)c(OC)c3)CC2)ccc1OCCCOc1cc2c(cc1OC)C(=O)N1CCC[C@H]1C=N2
active: SNB-75 CNS -48.1% | U251 CNS 7.58% | SK-MEL-5 melanoma 2.69% | UACC-62 melanoma -90.1% | LOX IMVI melanoma 1.38% | SK-MEL-28 melanoma -47.3% | SK-MEL-2 melanoma -42.4% | EKVX NSCLC 8% | UO-31 renal -12.8% | TK-10 renal 6.61% | ACHN renal 0.236% | CAKI-1 renal 3.12% | A498 renal -55.8% | CCRF-CEM leukemia -1.17% | MOLT-4 leukemia 7.57%
inactive: HCT-15 colon 43.4% | HT29 colon 13.5% | SNB-19 CNS 13.8% | SN12C renal 13.9%

COc1ccc(CNc2ccc3nc(NC(=O)CN4CCCCCC4)sc3c2)cc1
inactive: HCT-15 colon 70.9% | HT29 colon 60.6% | SNB-75 CNS 131% | SNB-19 CNS 96.1% | U251 CNS 85.4% | PC-3 prostate 65.8% | SK-MEL-5 melanoma 67.8% | UACC-62 melanoma 73.8% | LOX IMVI melanoma 78.5% | SK-MEL-28 melanoma 101% | EKVX NSCLC 80.1% | SN12C renal 87.3% | UO-31 renal 80.6% | TK-10 renal 117% | ACHN renal 89.8% | CAKI-1 renal 85.2% | CCRF-CEM leukemia 58.6% | MOLT-4 leukemia 61.1%

c1cc(OCCN2CCCC2)ccc1CNc1ccc2nc(CCC3CCCCC3)[nH]c2c1
inactive: SNB-75 CNS 64.1% | SNB-19 CNS 68.7% | UACC-62 melanoma 62.8% | SK-MEL-2 melanoma 35.6% | EKVX NSCLC 80.9% | SN12C renal 71.3% | TK-10 renal 95.1% | ACHN renal 60.4% | A498 renal 34.2% | CCRF-CEM leukemia 12.7%
active: HCT-15 colon 3.99% | HT29 colon 7.25% | U251 CNS 4.28% | SK-MEL-5 melanoma -96.5% | LOX IMVI melanoma -78.5% | SK-MEL-28 melanoma -85.3% | UO-31 renal 9.54%

COc1cc2ncnc(Nc3ccc(F)c(Cl)c3)c2cc1OCC(=O)N1CCOCC1
inactive: HCT-15 colon 96.6% | HT29 colon 91.8% | SNB-75 CNS 102% | SNB-19 CNS 86% | U251 CNS 102% | SK-MEL-5 melanoma 98.4% | UACC-62 melanoma 86.6% | LOX IMVI melanoma 97.8% | SK-MEL-28 melanoma 106% | SK-MEL-2 melanoma 87.1% | EKVX NSCLC 63.3% | SN12C renal 80.3% | UO-31 renal 52.4% | TK-10 renal 20.8% | ACHN renal 31.9% | CAKI-1 renal 48.4% | A498 renal 66.2% | CCRF-CEM leukemia 91.6% | MOLT-4 leukemia 91.5%

COc1cc(-c2ccc(-c3ccc(C(=N)N)cc3)s2)cc(OC)c1OC
inactive: HCT-15 colon 58.9% | SNB-75 CNS 64.8% | SNB-19 CNS 69.1% | U251 CNS 26.2% | SK-MEL-5 melanoma 55.3% | UACC-62 melanoma 54.7% | LOX IMVI melanoma 27.2% | SK-MEL-28 melanoma 77.3% | SK-MEL-2 melanoma 83.9% | EKVX NSCLC 75.4% | SN12C renal 71.4% | UO-31 renal 79.3% | TK-10 renal 113% | ACHN renal 91.1% | CAKI-1 renal 63.4% | A498 renal 89.2% | CCRF-CEM leukemia 26.9%
active: HT29 colon 8.4% | MOLT-4 leukemia -2.06%

Cc1ccc(S(=O)(=O)OCC#CCOS(=O)(=O)c2ccc(C)cc2)cc1
inactive: HCT-15 colon 72.3% | HT29 colon 50.3% | SNB-19 CNS 70.1% | U251 CNS 22.6% | SK-MEL-5 melanoma 59.4% | UACC-62 melanoma 42.4% | SK-MEL-28 melanoma 74.9% | SK-MEL-2 melanoma 66.4% | EKVX NSCLC 60.9% | SN12C renal 64.1% | TK-10 renal 101% | ACHN renal 49.5% | A498 renal 85.9%
active: SNB-75 CNS 5% | LOX IMVI melanoma -35.8% | UO-31 renal -87.1% | CAKI-1 renal -82.9%

O=S(Nc1ccccc1)c1ccc(Cl)cc1 (stereo not given)
inactive: HCT-15 colon 109% | HT29 colon 102% | SNB-75 CNS 83.2% | SNB-19 CNS 96.8% | U251 CNS 95.1% | SK-MEL-5 melanoma 99.8% | UACC-62 melanoma 90.4% | LOX IMVI melanoma 100% | SK-MEL-28 melanoma 107% | SK-MEL-2 melanoma 95.2% | EKVX NSCLC 102% | SN12C renal 102% | UO-31 renal 85.7% | TK-10 renal 103% | ACHN renal 94.5% | CAKI-1 renal 95.5% | A498 renal 95.8% | CCRF-CEM leukemia 95.7% | MOLT-4 leukemia 85.7%
